The values that follow come from PubChem BioAssay AID1852 (Sanford-Burnham Center for Chemical Genomics, 2009).

Out of some 2,500 compounds screened, about 1,100 (44%) were called active. So high a share suggests a set chosen from earlier hits. This is one part of the list. Values without a mark were called inactive.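 The calls were made as follows: active = inhibition above 50% at 4 µM in the single-point screen; inactive = inhibition of 50% or less.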

The assay is described as follows: blockers of TNF-a NF-kB luciferase induction – cell-based, HEK293T NF-kB-Luc, luminescence, selectivity assay for NOD1/NOD2 signaling inhibitor project, primary screen (AID 1852). The following applies: TNF-a induced, 14 h, at 4 µM, active compounds read high.
With `CSc1ncccc1C(=O)N1CCN(S(=O)(=O)c2cc(C)ccc2C)CC1`, the inhibition was -21.1%. In the case of `Nc1nc(CSc2nc3ccccc3s2)nc(Nc2ccccc2)n1`, the inhibition is -3%. Next, `Cn1cccc1Cc1nnc(SCC(=O)Nc2cccc(F)c2)n1-c1ccc(F)cc1`: -4.7%; `C/C(=N\Nc1nc2ccccc2[nH]1)c1ccccn1`: 101% (active); `O=C(CN1C(=O)c2ccccc2S1(=O)=O)c1ccc2c(c1)OCCCO2`: 95.7% (active). As for `COc1ccccc1Nc1nc(-c2sc(NC(=O)c3ccco3)nc2C)cs1`, the figure is 82.3% (active). Next, `COC(=O)c1ccccc1NC1=C/C(=N\S(=O)(=O)c2cccs2)c2ccccc2C1=O`: 99.7% (active). On to `C=CCn1c(O)c(N=NC(=S)Nc2ccc(OC)cc2)c2ccccc21`, for which the inhibition was 96.3% (active).

As for `CCN1/C(=C/C(C)=C/c2sc3ccccc3[n+]2CC)Sc2ccccc21`, the inhibition is 71.8% (active). As for `CC(C)(C)OC(=O)N[C@@H](Cc1ccccc1)c1nnc(S(=O)(=O)Cc2cccc(F)c2)o1`, the figure is -10.8%; as for `Brc1ccc2ncnc(Nc3ccc(N4CCOCC4)cc3)c2c1`, 83.9% (active).

Turning to `COc1cc(CNc2ccc3[nH]c(=O)[nH]c3c2)ccc1OCc1cccc(C)c1`, the inhibition was 44.3%. On to `Cc1cc(-c2ccc(C)c(S(=O)(=O)N3CCN(c4ccc(F)cc4)CC3)c2)on1`, for which the inhibition was 41%. As for `Cn1ncc2c(N3CCN(c4ccc(Cl)c(Cl)c4)CC3)ncnc21`, the figure is 104% (active); as for `CCCCCCCCCCn1ccc(=N)cc1`, 83.1% (active). Next, `CSc1cccc(NS(=O)(=O)c2ccc(-c3coc(C)n3)cc2)c1`: 24.6%. Regarding `O=c1c2cc([N+](=O)[O-])ccc2nc(CN2CCN(c3ccccn3)CC2)n1-c1ccccc1F`, the inhibition is 2.4%. For `C/C(=N\NC(=O)c1ccc(Cl)cc1)c1ccc(Br)s1`, the inhibition is 9.8%.

As to `COc1ccc2c(C)nc(Nc3nc(-c4ccccc4)cc(=O)[nH]3)nc2c1`, the inhibition is 42.1%. As for `Cc1ccc(-c2noc(CCCC(=O)NC3CCCCC3)n2)cc1`, the figure is 29.6%. Next, `O=C1/C(=C\c2cc(Cl)c(O)c(Cl)c2)SC(=S)N1Cc1ccccc1`: 82.7% (active). Next, `COCC1CCCN(C(=O)c2cc(COc3ccc4ncccc4c3)on2)C1` (stereo not drawn): 33.2%; `COc1ccc(C(=O)n2cc(C(=O)c3cc(C)ccc3O)cn2)cc1OC`: 36.5%. Take `O=C(N/N=C/c1ccc([N+](=O)[O-])s1)c1ccncc1`: the inhibition is 45.8%. As for `O=C(c1ccc(S(=O)(=O)c2ccccc2Cl)c([N+](=O)[O-])c1)N1CCN(Cc2ccccc2)CC1`, the figure is 56.1% (active). Next, `CC1=CC(C)(C)Nc2ccc(OC(=O)C(C)N3C(=O)c4ccccc4C3=O)cc21` (stereo not drawn): 40.1%; `CC1CCN(S(=O)(=O)c2nnc(NC(=O)c3cccc(Cl)c3)s2)CC1`: 37%. Next, `O=C(c1nnsc1S(=O)(=O)c1ccc(Cl)cc1)N1CCOCC1`: 52% (active); `CC1=C(C(=O)OCc2ccc3c(c2)OCO3)C(c2ccc(O)c([N+](=O)[O-])c2)NC(=O)N1` (stereo not drawn): 58% (active); `CN(Cc1ccc(F)cc1)S(=O)(=O)c1nnc(NC(=O)c2ccccc2)s1`: 21%.

On to `Cc1sc2ncnc(Sc3nnnn3-c3ccc(Cl)cc3)c2c1C`, for which the inhibition is 87% (active). Regarding `Cc1ccc(NC(=O)c2nc(S(=O)(=O)Cc3ccccc3C)ncc2Cl)cc1C`, the inhibition is 5.2%. Next, `Cc1nc(C)c(C(=O)NNS(=O)(=O)c2ccc3ccccc3c2)s1`: 21.5%. For `NC(=S)N/N=C\c1c(OCc2ccccc2Cl)ccc2ccccc12`, the inhibition was 66% (active). With `CCOc1ccc(S(=O)(=O)Nc2cnc3ccccc3c2)cc1`, the inhibition was 81.5% (active). As for `CCn1c(NC(=O)/C=C/c2ccc(F)cc2)nc2ccccc21`, the figure is 0%. On to `COc1cccc(/C=N/NC(=O)CNC(=O)/C=C\c2ccccc2)c1O`, for which the inhibition is 82.6% (active). Next, `COc1ccc(-c2cc(=O)oc3cc(O)ccc23)cc1`: 2.6%; `O=C(Nc1ccccc1C(=O)O)c1cc(S(=O)(=O)Nc2cccc(F)c2)ccc1Cl`: 58.9% (active); `COc1ccc(-c2cncnc2-c2ccc(OC)cc2O)cc1`: 79.8% (active).

On to `Cc1cc(/C=N/n2cnnc2)c(C)n1-c1ccc(OCc2ccc(Cl)cc2Cl)cc1`, for which the inhibition was 71.9% (active). Next, `COc1ccc(OC)c(/C=C/c2ccc3cccc(O)c3n2)c1`: 105% (active); `NC(=O)c1c(NC(=O)c2ccc([N+](=O)[O-])o2)sc2c1CCCC2`: -24.9%. As for `Cc1cc(C(=O)Nc2ccc(Cl)cc2)c(C)n1-c1ccccc1`, the figure is 56.3% (active); as for `C/C(=N\NC(=O)C(c1ccccc1)c1ccccc1)c1ccccn1`, 103% (active); as for `Cc1ccccc1N1CCN(S(=O)(=O)c2nnc(NC(=O)c3ccc(F)cc3)s2)CC1`, -27.1%. As for `CCN1CCN(S(=O)(=O)c2ccc(Cl)c(C(=O)Nc3cc(Cl)ccc3N3CCOCC3)c2)CC1`, the figure is 28.9%.

For `CC(C)(C)c1ccc(-c2noc(CCC(=O)NCc3ccco3)n2)cc1`, the inhibition was 44.3%. As for `O=C(NCc1cccs1)c1nc2c(nnn2Cc2ccccc2Cl)c(=O)[nH]1`, the figure is 98.2% (active). Next, `COc1ccc(-c2csc3ncnc(NCCO)c23)cc1`: 49.8%; `COc1ccc(N(CC(=O)Nc2cccc(N(C)S(C)(=O)=O)c2)S(=O)(=O)c2ccc(C)cc2)cc1`: 14.3%. Next, `Cn1cc(S(=O)(=O)N2CCc3ccccc32)cc1C(=O)NC(C)(C)C`: 38.6%. Take `Oc1ccc(CCNc2ncnc3ccc(Cl)cc23)cc1`: the inhibition was 86.6% (active). As for `COc1cc(/C=C/c2ccc3cccc(O)c3n2)cc(Br)c1OC`, the inhibition is 28.6%. In the case of `CSc1cccc(NS(=O)(=O)c2ccc3c(c2)CCN3C(C)=O)c1`, the inhibition was 25%. In the case of `Cc1cc(C)cc(OCC(=O)Nc2nc3ccc([N+](=O)[O-])cc3s2)c1`, the inhibition was 13.3%. Next, `Cc1ccccc1NC1=C/C(=N\S(=O)(=O)c2ccc(C(=O)O)cc2)c2ccccc2C1=O`: 104% (active); `CCC(C)N(CC(=O)Nc1cccc(C)c1C)C(=O)CCl` (stereo not drawn): 85.8% (active). For the compound `Cc1cc(C(=O)COC(=O)c2ccccc2Br)c(C)n1CC1CCCO1` (stereo not drawn), the inhibition was -5.9%. As for `Cc1nc(SCC(=O)Nc2nc3ccccc3s2)c(C#N)c(C)c1C`, the figure is 61.7% (active); as for `c1ccc(-c2csc3ncnc(NCc4ccccn4)c23)cc1`, 13.4%. Next, `NC(=S)n1[nH]c(-c2ccc([N+](=O)[O-])cc2)c(N=Nc2cccc([N+](=O)[O-])c2)c1=O`: 86.6% (active); `COc1ccc(C)cc1S(=O)(=O)N1CCN(C(=O)c2ncoc2-c2ccc(F)cc2)CC1`: 14.4%. As for `COc1cc(/C=C2\COC/C(=C\c3cc(OC)c(OC)c(OC)c3)C2=O)cc(OC)c1OC`, the figure is 106% (active); as for `CC1CCN(c2ccc(-c3cccc(NC(=O)C(F)(F)F)c3)nn2)CC1`, -170%.

In the case of `COc1ccc(NC(=O)/C(Cl)=C(/Cl)S(=O)Cc2ccc(C)cc2)cn1` (stereo not drawn), the inhibition is 105% (active). As for `CCOC(=O)CSc1n[nH]c(NC(=O)CC)n1`, the figure is -7.7%. Next, `O=C(Nc1nc2ccccc2n1Cc1ccc(Cl)cc1)c1ccco1`: 41.5%. Next, `CCc1ccc(-c2nc(CSCC(=O)N3CCN(c4ccccn4)CC3)c(C)o2)cc1`: 73.1% (active); `CC1CCc2nc(NC(=O)CSc3nc4ccccc4o3)sc2C1` (stereo not drawn): 12%. On to `COc1cccc(NC(=O)CN(C)CC(=O)Nc2ccc(C)c([N+](=O)[O-])c2)c1`, for which the inhibition is 42.8%. As for `COc1ccc(C(=O)c2c(C(F)(F)F)oc3c2C(=O)c2ccccc2C3=O)cc1`, the figure is 100% (active); as for `CN(Cc1ccc(Cl)cc1)C(=O)CCl`, 9.6%; as for `O=C(N/N=C/c1ccccn1)c1sc2ccccc2c1Cl`, 85.8% (active). Consider `CCCc1ccc(-c2c(C)sc(NC(=O)c3ccnn3C)c2C#N)cc1`, for which the inhibition is 86.3% (active).

In the case of `O=S(=O)(Nc1nc2ccccc2[nH]1)c1ccc(Cl)cc1`, the inhibition was -4.8%. As for `CCOc1ccc(S(=O)(=O)Nc2cc(SCC(=O)O)c(O)c3ccccc23)cc1`, the figure is 92.5% (active); as for `C=CCn1c(O)c(N=NC(=S)Nc2ccc(OC)c(Cl)c2)c2ccccc21`, -34.6%; as for `O=C(CCC(=O)N1CCOc2ccccc21)NCc1ccccn1`, 18.7%. For the compound `O=C(CN1CCN(Cc2ccccc2)CC1)N1N=CCC1c1ccccc1` (stereo not drawn), the inhibition was 21.7%. Turning to `Cc1ccc(S(=O)(=O)n2c(N)nc3ccccc32)cc1`, the inhibition is -1.7%. Next, `CSc1nc2ccc(NS(=O)(=O)c3ccc4c(c3)OCCO4)cc2s1`: 100% (active); `COc1ccc(-c2n[nH]c(C)c2-c2ccc(OC)c(OC)c2)c(O)c1`: 28.7%. Next, `O=C(Nc1nnc(-c2cccs2)o1)c1cccc(C(F)(F)F)c1`: 100% (active); `O=S(=O)(Nc1cccc2ncccc12)c1cccs1`: 98.1% (active); `COc1ccc(OC)c(/C=C2\S/C(=N/NC(=O)c3ccc4ccccc4c3)NC2=O)c1`: -2.1%. Next, `COc1ccc(/C=N/NS(=O)(=O)c2ccc(F)cc2)cc1COc1cc(F)ccc1[N+](=O)[O-]`: 12.7%; `O=[N+]([O-])c1cc(-c2nc3nc4ccccc4nc3n2CCc2ccccc2)cc([N+](=O)[O-])c1`: -12.4%. Turning to `Cc1ccccc1NC(=O)C1CCN(c2cc(-c3ccccc3)nc3ncnn23)CC1`, the inhibition was 46%. As for `O=C(Sc1cccc2cccnc12)c1ccccc1Br`, the figure is 105% (active).

On to `C/C(=N\NC(=O)c1cc(-c2cccs2)nc2ccccc12)c1ccccn1`, for which the inhibition was 106% (active). As for `COc1cc(/C=C/c2ccc3cccc(O)c3n2)cc(Cl)c1OC`, the figure is -19.5%. As for `Cc1ccc(NC(=O)CSc2nn(-c3ccccc3)c(=S)s2)cc1S(=O)(=O)N(C)C`, the figure is 72.3% (active).
